Compound activity from PubChem.
697 NFkB inh: inhibitors of PMA/ionomycin-induced NF-kB reporter, 697 cells, primary screen, B-cell NF-kB inhibitor project, cell-based, luminescence, uHTS; 697 B-cell NF-kB luciferase reporter, 16 h; inhibition, % at 4 µM; 330,000 tested, 0.33% active; in the data active = inhibition above about 35%
Gli-Sufu antag: Gli-Sufu pathway antagonists, primary screen, luciferase luminescence, Sufu-KO-LIGHT cells, uHTS; Sufu-KO-LIGHT fibroblasts, Gli luciferase reporter luminescence; inhibition, % at 5 µM; 340,000 tested, 0.74% active;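 active = inhibition above about 55%, limit read from the data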;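 note: 0% = DMSO-treated cells and 100% = wells with medium but no cells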
Jurkat NFkB inh: inhibitors of induced NF-kB luciferase reporter, primary screen, TCR NF-kB activation inhibitor project, cell-based, luminescence, uHTS; Jurkat, PMA/ionomycin-induced NF-kB luciferase reporter; 330,000 tested, 0.53% active; inhibition, % at 4 µM; in the data active = inhibition above about 50%
aSyn UTR inh: MLPCN primary screen, SNCA 5' untranslated region; AID 1813, 2009; inhibition, % (tested at 7.5 µM); 300,000 tested, 0.82% active; alpha-synuclein 5'UTR reporter, inhibitor activity; in the data active = inhibition above about 60%;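 note: H4 neuroglioblastoma cells stably carrying SNCA 5'UTR luciferase fusion; 0% = DMSO wells and 100% = positive control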
CSC inhib: cancer stem cell viability inhibitors, primary screen, luminescence; cancer stem cell-like cells viability; inhibition, % at 7.5 µM; 300,000 tested, 1.1% active; in the data active = inhibition above about 75%; tested in HMLE shEcad cells
Mdm2-MdmX inh: inhibitors of human Mdm2-MdmX association, primary screen, cell-based, luminescence, split luciferase, SaOS-2, uHTS | SaOS-2 split-luciferase Mdm2/MdmX complementation | inhibition, % at 8 µM | 330,000 tested, 3% active | AID 485346, 2010;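 active = inhibition of at least 50% at 8 µM in the primary screen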
Target sequence (O15151 whole entry, looked up): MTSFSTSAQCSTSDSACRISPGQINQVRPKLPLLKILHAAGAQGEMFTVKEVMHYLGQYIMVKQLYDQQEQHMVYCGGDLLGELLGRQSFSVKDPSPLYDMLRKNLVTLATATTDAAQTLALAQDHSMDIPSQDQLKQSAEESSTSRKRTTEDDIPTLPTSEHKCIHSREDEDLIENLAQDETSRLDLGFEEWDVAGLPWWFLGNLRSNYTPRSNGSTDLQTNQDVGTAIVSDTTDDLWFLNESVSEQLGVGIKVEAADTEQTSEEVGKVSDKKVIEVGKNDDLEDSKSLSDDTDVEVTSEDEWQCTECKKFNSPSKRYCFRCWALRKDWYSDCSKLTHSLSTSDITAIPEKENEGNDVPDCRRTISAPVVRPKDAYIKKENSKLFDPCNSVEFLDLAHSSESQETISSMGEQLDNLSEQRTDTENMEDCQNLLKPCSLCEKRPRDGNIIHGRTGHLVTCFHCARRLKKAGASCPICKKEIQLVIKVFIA
Target sequence (Q00987 whole entry, looked up): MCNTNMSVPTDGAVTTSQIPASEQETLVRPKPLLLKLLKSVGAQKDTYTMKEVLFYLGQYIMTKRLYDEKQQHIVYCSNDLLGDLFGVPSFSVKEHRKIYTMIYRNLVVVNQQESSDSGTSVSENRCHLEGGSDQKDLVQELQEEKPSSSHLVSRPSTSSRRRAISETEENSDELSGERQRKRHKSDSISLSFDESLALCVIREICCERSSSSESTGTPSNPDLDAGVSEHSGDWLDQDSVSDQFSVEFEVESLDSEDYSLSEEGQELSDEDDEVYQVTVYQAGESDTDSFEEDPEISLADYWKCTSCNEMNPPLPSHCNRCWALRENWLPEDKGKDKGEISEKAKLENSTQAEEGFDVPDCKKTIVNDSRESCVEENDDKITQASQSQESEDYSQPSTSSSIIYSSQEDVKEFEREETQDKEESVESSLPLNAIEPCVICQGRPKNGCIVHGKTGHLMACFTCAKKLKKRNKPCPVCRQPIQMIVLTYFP
Mdm2-MdmX conf: Mdm2-MdmX complex disruptors, retested hits, confirmation, luminescence, single concentration; AID 489028, 2010; 10,000 tested, 55% active; shares compounds with Mdm2-MdmX inh; Mdm2-MdmX binding, luminescent assay; inhibition, % at 8 µM; in the data active = inhibition above about 40%
Full FLuc ctr: full-length luciferase signal inhibition, confirmation, counter-screen for Mdm2/MdmX interaction inhibitor project, cell-based, single concentration, SaOS-2. shares compounds with Mdm2-MdmX inh. SaOS-2 full-length luciferase counterscreen, luminescence. inhibition, % at 8 µM. 6,200 tested, 77% active. AID 504607, 2011;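 active = mean inhibition at 8 µM reaching about 37%, which flags the compound as non-specific, limit read from the data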;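 note: p53-null SaOS-2 cells with luciferase driven by a doxycycline-inducible promoter; compound on cells about two nights before reading with doxycycline added after day one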
Gli-Sufu confirm: Gli-SUFU pathway antagonists, confirmation, single concentration, luciferase luminescence, Sufu-KO-LIGHT cells; shares compounds with Gli-Sufu antag; Gli luciferase reporter; inhibition, % at 5 µM; 2,500 tested, 40% active; AID 602428, 2012;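 active = mean inhibition at 5 µM reaching about 45%, limit read from the data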;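 note: plate controls were DMSO-treated cells for no effect and wells lacking cells for full effect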
Gli cytotox: cytotoxicity in Sufu-KO-LIGHT cells, confirmation, cytotoxicity control for Gli-SUFU antagonist project, cell-based, ATP luminescence, single concentration | cytotoxicity, % at 5 µM | 2,500 tested, 32% active | shares compounds with Gli-Sufu antag;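 active = mean cytotoxicity at 5 µM above about 25%, limit read from the data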;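 note: cells exposed to compound overnight for roughly 16 to 18 hours; plate controls were DMSO wells with cells for no effect and medium without cells for full effect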
Wnt3a counter: Wnt3a reporter signal inhibition, confirmation, counter-screen for Gli-SUFU antagonist project, Wnt-LIGHT cells, luminescence, single concentration; shares compounds with Gli-Sufu antag; Wnt3a-driven luciferase reporter; inhibition, % at 6.25 µM; 2,500 tested, 20% active; AID 651995, 2013;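 active = mean inhibition above about 25%, limit read from the data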
An asterisk follows results filed as active; ? = inconclusive; . = no result given; ! = not active in a repeat. This is a sample that favours compounds with a hit; in the whole collection about 4.5% have one here.

SMILES | 697 NFkB inh | Gli-Sufu antag | Jurkat NFkB inh | aSyn UTR inh | CSC inhib | Mdm2-MdmX inh | Mdm2-MdmX conf | Full FLuc ctr | Gli-Sufu confirm | Gli cytotox | Wnt3a counter
OC(CN1CCCCCC1)CN(c1ccccc1)c1ccccc1 (centres undefined) | -9 | 52 | 16 | 1 | -5 | -4 | . | . | 16 | 12 | -30
Cc1ccc(OCC(=O)NC2CCSc3ccccc32)cc1 (centres undefined) | -15 | -10 | -5 | -18 | -5 | -9 | . | . | . | . | .
COCCN(Cc1ccccc1)C(=O)C1CCN(S(=O)(=O)c2ccc3c(c2)OCCO3)CC1 | 12 | -10 | 7 | . | . | 6 | . | . | . | . | .
Cc1ccn2c(Nc3ccc4c(c3)OCO4)c(-c3ccccn3)nc2c1 | -41 | 16 | -7 | -50 | 1 | 79* | 69* | 37* | . | . | .
CCC(C)Sc1ccc([C@H]2N[C@@](Cc3ccccc3)(C(=O)OC)[C@H]3C(=O)N(CC)C(=O)[C@@H]23)cc1OC (some centres undefined) | -4 | 13 | 8 | 16 | -39 | 9 | . | . | . | . | .
COc1ccc(/C=C2\Sc3ccc(C(=O)N4CCN(Cc5ccccc5)CC4)cc3N(C)C2=O)cc1OC | -13 | 99* | 33 | 22 | 4 | 61* | 14 | . | 13 | 13 | -7
Fc1ccc(NCc2nnc(SCc3nnc(-c4ccccc4)o3)n2CC2CCCO2)cc1 (centres undefined) | 5 | 17 | 1 | 8 | -6 | 9 | . | . | . | . | .
CCn1c(N)nc2c1c(=O)n(C)c(=O)n2C | 9 | -7 | 0 | 9 | 7 | 5 | . | . | . | . | .
Cc1ccc(-n2c(C)cc(C3=NNC(=NC4CC4)SC3)c2C)cc1C | -40 | 60* | -52 | -60 | 46 | 69* | 50* | 120* | 67* | 29* | 71*
O=C(CN1C(=O)c2ccccc2S1(=O)=O)c1ccccc1 | 15 | 73* | -2 | . | -7 | 78* | 65* | 98* | 80* | 11 | 93*
CC(=O)NCCSc1ccc(S(=O)(=O)N2CCCC2)cn1 | 8 | -5 | -2 | . | . | 21 | . | . | . | . | .
COc1cccc(-c2nnc(NC(=O)c3ccc(Cl)s3)o2)c1 | -3 | -16 | 11 | -5 | 51 | 61* | 17 | . | . | . | .
CN(C)CCCNC(=O)C[C@H]1C[C@H](C(=O)N2CCCCC2)[C@@]2(CCc3ccccc3)c3[nH]c4cc(-c5ccco5)ccc4c3CCN2C1=O | 4 | 17 | . | . | . | 59* | 53* | 45* | . | . | .
COc1cc(-c2ccc3oc(-c4cccc(C)c4)c(C#CC4(O)CCCCC4)c3c2)cc(OC)c1OC | 8 | 0 | 9 | . | 81* | 56* | 11 | . | . | . | .
COc1ccc(/C=N\NC(=O)c2c(C)nc3ccc(Br)cn23)cc1 | 10 | 61* | 44 | ? | 57 | 59* | 52* | 49* | 50* | 48* | -30
COc1cc(CNCCN2CCOCC2)ccc1OCc1ccc(Cl)cc1 | -16 | 11 | -16 | -36 | 7 | 12 | . | . | . | . | .
Oc1ccc(Nc2nc(-c3ccccc3)nc3ccccc23)cc1 | 12 | 26 | 0 | 28 | 19 | 34 | . | . | . | . | .
